Data taken from the supplement of paper PMC11732987, “Enantioselective OTUD7B fragment discovery through chemoproteomics screening and high-throughput optimisation” (Communications Chemistry, 2025).

How the values were obtained:
Assay in all cases: log2 ratio of Biotin-Ahx-Ub-VS probe labelling (fragment/DMSO); higher = less target engagement (more negative = stronger competition), active = hit call of the paper (q ≤ 0.05, log2 ratio ≤ -1)
Conditions in all cases: compound concentration: 200 uM; treatment time: 3 h
USP9X = USP9X (UniProt Q93008)
Procedure, shortened: (§1)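 Labelled DUBs from HEK293T lysate were NeutrAvidin-enriched, digested with LysC and trypsin, and run by diaPASEF LC-MS/MS. Before that, each 495 µg sample in Tris/CHAPS/IGEPAL buffer with protease inhibitors was treated in triplicate with fragment at 200 µM or vehicle for 3 h, then with Biotin-Ahx-Ub-VS at 0.5 µM final for 1 h. Values are average log2 ratios of fragment over vehicle by unpaired t-test, based on global-median-normalised Spectronaut label-free quantities from proteins with ≥2 unique peptides.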

UniProt O00487 = biological target: UniProt O00487
UniProt O00487, sequence (O00487 whole entry): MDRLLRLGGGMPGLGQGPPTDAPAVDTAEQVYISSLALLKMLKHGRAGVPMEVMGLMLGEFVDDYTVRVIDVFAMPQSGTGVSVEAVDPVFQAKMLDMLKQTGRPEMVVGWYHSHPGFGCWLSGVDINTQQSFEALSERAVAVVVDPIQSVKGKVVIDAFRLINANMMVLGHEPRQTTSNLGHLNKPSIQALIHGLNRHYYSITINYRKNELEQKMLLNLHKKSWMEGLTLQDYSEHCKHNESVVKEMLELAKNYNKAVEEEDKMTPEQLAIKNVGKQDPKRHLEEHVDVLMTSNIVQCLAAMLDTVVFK
Procedure, shortened: as §1

UniProt O00507 = biological target: UniProt O00507
UniProt O00507, sequence (O00507 whole entry): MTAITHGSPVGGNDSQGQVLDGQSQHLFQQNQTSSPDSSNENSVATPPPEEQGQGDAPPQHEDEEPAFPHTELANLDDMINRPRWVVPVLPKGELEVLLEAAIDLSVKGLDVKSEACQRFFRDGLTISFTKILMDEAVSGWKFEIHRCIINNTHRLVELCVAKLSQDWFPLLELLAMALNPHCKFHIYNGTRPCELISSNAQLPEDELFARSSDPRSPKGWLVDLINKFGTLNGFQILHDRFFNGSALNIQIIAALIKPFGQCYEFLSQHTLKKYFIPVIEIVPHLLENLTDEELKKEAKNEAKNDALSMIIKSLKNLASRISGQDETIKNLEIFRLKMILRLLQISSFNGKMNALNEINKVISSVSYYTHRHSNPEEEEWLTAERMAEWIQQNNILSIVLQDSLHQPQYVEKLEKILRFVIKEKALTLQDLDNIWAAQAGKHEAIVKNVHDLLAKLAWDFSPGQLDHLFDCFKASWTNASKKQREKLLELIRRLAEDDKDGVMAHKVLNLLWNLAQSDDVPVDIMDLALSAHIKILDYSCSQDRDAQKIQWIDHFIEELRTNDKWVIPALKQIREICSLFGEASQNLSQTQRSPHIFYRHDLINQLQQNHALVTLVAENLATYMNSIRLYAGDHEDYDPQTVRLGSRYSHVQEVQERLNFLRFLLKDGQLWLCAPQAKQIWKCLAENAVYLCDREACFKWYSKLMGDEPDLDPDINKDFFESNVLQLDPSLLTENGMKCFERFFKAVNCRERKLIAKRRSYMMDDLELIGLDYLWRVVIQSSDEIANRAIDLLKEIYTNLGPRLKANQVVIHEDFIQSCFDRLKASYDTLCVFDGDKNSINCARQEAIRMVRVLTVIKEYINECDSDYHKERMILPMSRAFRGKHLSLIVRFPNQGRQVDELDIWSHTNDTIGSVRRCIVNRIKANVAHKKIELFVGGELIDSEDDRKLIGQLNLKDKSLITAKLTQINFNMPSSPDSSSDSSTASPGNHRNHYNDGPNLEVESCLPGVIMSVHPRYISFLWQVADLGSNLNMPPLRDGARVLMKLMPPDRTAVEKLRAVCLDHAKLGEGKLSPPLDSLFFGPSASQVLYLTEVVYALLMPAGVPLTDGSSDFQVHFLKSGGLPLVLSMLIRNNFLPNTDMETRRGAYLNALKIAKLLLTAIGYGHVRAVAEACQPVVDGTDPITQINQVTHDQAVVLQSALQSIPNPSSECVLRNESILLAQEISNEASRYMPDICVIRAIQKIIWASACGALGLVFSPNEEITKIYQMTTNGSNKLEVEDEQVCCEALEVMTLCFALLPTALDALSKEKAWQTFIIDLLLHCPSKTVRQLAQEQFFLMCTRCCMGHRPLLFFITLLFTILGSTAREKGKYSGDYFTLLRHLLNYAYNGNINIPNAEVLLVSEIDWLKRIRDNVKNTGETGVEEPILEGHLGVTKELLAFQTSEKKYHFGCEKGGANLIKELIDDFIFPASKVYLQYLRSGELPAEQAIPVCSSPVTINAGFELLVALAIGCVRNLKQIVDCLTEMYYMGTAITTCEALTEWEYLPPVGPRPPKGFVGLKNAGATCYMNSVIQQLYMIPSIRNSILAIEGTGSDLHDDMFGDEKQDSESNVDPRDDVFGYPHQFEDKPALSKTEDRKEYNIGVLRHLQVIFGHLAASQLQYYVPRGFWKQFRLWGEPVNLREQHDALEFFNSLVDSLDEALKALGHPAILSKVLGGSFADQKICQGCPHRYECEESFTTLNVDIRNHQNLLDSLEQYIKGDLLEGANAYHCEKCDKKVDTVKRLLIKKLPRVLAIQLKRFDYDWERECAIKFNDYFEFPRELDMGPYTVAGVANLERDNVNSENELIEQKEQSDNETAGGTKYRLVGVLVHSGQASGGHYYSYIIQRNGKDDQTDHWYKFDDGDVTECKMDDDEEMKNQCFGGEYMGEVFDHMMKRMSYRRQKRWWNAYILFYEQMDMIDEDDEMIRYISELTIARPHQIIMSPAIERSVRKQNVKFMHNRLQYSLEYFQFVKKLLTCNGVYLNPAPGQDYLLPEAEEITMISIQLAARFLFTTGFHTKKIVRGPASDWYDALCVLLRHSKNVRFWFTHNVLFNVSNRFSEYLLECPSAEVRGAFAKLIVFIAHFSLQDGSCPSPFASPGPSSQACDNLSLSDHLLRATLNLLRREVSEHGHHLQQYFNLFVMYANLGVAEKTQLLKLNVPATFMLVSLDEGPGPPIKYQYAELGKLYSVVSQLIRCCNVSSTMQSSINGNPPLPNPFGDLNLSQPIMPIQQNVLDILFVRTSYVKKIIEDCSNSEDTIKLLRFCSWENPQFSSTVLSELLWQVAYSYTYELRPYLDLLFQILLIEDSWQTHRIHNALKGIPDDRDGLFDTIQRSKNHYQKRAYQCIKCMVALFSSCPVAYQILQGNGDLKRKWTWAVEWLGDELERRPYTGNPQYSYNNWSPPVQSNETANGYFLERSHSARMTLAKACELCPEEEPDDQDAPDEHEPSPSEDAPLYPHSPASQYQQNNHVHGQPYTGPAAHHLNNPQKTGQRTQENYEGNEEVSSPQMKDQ
Procedure, shortened: as §1

UniProt P51784 = biological target: UniProt P51784
UniProt P51784, sequence (P51784 whole entry): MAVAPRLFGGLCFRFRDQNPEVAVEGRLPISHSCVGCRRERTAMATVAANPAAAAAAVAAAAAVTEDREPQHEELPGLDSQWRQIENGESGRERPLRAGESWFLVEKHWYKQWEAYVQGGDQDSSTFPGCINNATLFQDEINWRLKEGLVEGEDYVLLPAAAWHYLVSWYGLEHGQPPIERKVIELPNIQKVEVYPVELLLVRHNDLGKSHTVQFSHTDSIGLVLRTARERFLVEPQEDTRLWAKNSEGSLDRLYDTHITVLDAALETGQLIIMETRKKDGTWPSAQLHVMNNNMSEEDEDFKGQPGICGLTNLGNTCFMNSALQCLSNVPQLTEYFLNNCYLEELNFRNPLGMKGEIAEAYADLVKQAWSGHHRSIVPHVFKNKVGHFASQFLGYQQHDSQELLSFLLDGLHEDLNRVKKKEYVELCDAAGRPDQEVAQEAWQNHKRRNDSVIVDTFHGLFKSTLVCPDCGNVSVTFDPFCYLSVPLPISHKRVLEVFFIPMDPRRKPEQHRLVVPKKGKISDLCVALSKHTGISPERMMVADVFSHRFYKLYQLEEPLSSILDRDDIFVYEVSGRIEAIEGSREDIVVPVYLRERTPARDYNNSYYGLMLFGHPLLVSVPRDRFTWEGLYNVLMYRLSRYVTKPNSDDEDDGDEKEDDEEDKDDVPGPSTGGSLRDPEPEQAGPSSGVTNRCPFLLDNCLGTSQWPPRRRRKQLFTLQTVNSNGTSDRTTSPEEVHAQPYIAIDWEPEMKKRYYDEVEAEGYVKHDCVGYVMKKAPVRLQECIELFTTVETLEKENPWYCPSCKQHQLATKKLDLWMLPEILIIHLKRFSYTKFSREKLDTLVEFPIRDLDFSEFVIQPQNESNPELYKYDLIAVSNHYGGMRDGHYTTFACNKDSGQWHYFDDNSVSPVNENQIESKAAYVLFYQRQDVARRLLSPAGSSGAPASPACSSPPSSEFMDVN
Procedure, shortened: as §1

UniProt Q5T2D3 = biological target: T1, UniProt Q5T2D3
T1 sequence (whole entry): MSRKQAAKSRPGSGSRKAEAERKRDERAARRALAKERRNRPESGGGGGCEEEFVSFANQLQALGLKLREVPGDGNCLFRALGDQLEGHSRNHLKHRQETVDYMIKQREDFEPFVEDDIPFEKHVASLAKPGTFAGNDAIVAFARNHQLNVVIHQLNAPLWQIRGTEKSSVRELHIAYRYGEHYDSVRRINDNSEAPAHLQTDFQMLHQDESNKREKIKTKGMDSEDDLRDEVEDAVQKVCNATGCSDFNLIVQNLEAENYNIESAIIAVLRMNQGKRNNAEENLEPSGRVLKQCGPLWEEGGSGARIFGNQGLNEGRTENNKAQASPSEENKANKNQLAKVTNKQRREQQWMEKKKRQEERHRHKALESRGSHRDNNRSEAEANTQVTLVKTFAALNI
Procedure, shortened: as §1

UniProt Q8TE49 = biological target: T2, UniProt Q8TE49
T2 sequence (whole entry): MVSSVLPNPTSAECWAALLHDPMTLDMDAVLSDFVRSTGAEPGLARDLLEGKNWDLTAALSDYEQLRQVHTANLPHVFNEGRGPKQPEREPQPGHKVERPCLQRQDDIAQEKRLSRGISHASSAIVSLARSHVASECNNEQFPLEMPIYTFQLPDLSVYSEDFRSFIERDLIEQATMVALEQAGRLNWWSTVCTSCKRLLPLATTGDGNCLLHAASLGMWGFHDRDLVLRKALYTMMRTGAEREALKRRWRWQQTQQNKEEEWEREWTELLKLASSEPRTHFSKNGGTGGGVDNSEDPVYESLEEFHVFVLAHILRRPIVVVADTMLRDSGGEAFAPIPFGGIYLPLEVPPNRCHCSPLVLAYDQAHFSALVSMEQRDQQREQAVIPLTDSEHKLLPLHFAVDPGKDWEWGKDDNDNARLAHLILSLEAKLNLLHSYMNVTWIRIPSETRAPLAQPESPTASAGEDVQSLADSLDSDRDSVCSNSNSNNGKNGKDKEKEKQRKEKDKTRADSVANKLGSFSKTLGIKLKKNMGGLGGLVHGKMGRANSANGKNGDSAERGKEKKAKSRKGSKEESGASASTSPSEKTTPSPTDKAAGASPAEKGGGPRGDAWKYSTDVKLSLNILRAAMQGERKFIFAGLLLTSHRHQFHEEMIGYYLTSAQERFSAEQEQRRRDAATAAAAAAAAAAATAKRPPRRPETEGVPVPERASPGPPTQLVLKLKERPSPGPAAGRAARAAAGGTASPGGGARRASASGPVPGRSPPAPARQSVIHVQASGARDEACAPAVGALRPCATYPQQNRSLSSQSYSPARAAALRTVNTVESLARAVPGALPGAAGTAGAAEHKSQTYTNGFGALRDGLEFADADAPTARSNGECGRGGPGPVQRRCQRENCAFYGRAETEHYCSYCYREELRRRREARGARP
Procedure, shortened: as §1

UniProt Q9P2H5 = biological target: T3, UniProt Q9P2H5
T3 sequence (whole entry): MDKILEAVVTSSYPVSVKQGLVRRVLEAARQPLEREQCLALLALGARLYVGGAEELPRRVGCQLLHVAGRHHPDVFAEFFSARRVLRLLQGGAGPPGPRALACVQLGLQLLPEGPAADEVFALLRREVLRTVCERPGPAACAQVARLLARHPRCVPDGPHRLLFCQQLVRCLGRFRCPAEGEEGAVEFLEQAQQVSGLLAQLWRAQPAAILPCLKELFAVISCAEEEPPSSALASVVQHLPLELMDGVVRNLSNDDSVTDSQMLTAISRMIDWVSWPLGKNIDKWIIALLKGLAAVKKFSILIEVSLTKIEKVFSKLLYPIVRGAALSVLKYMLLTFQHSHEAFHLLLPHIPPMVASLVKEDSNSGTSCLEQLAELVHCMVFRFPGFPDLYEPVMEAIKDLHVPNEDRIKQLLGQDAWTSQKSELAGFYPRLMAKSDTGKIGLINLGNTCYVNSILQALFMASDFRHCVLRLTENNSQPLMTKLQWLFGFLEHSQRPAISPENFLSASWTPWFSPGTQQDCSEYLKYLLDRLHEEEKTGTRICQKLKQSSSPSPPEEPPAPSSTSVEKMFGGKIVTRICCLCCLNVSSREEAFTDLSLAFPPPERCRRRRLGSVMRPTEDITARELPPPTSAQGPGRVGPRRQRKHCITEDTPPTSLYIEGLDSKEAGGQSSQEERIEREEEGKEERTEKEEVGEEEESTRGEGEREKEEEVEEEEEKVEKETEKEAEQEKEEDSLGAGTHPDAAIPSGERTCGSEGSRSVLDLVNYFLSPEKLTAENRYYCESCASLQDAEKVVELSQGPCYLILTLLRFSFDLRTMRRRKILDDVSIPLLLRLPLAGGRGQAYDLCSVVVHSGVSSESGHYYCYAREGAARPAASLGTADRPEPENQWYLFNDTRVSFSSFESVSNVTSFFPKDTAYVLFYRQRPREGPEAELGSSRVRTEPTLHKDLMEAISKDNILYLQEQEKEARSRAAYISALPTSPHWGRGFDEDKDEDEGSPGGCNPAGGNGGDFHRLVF
Procedure, shortened: as §1

UniProt Q9UGI0 = biological target: T4, UniProt Q9UGI0
T4 sequence (whole entry): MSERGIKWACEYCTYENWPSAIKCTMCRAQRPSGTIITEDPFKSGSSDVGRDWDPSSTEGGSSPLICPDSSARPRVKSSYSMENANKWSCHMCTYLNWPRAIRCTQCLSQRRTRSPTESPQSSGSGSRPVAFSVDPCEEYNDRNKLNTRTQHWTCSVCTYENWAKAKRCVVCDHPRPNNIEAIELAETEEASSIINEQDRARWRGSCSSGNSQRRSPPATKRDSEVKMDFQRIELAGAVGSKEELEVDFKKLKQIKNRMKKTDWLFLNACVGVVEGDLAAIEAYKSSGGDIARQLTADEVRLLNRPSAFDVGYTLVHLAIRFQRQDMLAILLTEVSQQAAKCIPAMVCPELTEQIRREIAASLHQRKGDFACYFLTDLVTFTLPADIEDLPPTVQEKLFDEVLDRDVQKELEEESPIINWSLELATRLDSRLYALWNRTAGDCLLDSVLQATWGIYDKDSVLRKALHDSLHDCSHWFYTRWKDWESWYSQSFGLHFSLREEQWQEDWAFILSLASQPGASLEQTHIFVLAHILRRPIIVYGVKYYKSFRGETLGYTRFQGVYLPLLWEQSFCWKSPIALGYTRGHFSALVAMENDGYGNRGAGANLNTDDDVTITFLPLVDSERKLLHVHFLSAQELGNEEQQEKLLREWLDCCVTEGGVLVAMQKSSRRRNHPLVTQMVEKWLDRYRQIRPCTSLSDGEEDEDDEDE
Procedure, shortened: as §1

YOD1 = biological target: T5, YOD1 (UniProt Q5VVQ6)
T5 sequence (whole entry): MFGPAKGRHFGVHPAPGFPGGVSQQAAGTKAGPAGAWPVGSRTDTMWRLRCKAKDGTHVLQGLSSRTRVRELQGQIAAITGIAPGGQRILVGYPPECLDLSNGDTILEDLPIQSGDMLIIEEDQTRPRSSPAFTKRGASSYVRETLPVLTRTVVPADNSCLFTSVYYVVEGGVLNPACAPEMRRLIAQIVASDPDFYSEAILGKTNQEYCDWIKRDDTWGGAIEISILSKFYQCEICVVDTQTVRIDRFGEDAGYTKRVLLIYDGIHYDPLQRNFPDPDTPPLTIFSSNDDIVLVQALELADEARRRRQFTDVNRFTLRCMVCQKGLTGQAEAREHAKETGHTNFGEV
Procedure, shortened: as §1

Measured: log2 ratio of Biotin-Ahx-Ub-VS probe labelling

O=C(CCl)N1c2ccccc2NC(=O)C12CCCC2
inactive: USP9X -0.316 | UniProt O00487 0.0785 | UniProt O00507 -0.37 | UniProt P51784 0.258 | UniProt Q5T2D3 -0.0754 | UniProt Q8TE49 -0.35 | UniProt Q9P2H5 0.0618 | UniProt Q9UGI0 -0.0496 | YOD1 -0.0709
